# Out of some 52,000 compounds screened, about 4,300 (8.3%) were called active. Cut-off read from the data, not from the text of the source: active = survival mostly below about 52% (no sharp cut-off); inactive = mostly above about 56%. The entries come from a sample that favours actives as a whole.
# Tested on: DeltatarO mutant
# Assay: S. aureus survival, RN4220 and DeltatarO strains – OD600, teichoic acid synthesis inhibitors, primary screen (AID 463173)
# Conditions: S. aureus RN4220 wild type/DeltatarO growth, OD600, 18 h, hits give low values, screened at 18.75 µg/mL (by protocol)
row,Structure (SMILES),survival
1,CCc1ccc(NC(=O)CSc2nc(C)cc(COC)c2C#N)cc1,84% (inactive)
2,CCOC(=O)c1ccc(N2C(=O)c3[nH]nc(-c4ccc(OC)cc4)c3C2c2cccc(O)c2)cc1 (centres undefined),57% (inactive)
3,COc1ccc(-c2cc(C(=O)NCc3ccc(F)cc3)no2)cc1,178% (inactive)
4,CCOc1ccc(NC(=O)C2CCN(S(=O)(=O)c3ccc4c(c3)oc(=O)n4C)CC2)cc1,91% (inactive)
5,CCc1ccc(OCC(=O)N(Cc2ccc(C)cc2)Cc2ccco2)cc1,91% (inactive)
6,COc1ccc(CNc2oc(COc3cccc(C)c3)nc2C#N)cc1,40% (active)
7,COCCNC(=O)CCCn1c(SCc2ccccc2C)nc2c(sc3ccccc32)c1=O,97% (inactive)
8,COc1cc2c(cc1NC(=O)COc1ccc(Cl)cc1)oc1ccccc12,46% (active)
9,CCOC(=O)c1ccccc1NC(=O)N1CCOc2ccc(Cl)cc21,99% (inactive)
10,COc1ccccc1-n1c(=O)n(C)c2c(C(N)=O)nc(-c3cccc(OC)c3OC)nc21,83% (inactive)
11,COc1ccc(CCC(=O)NCCc2csc(-c3ccc(C(F)(F)F)cc3)n2)cc1,73% (inactive)
12,CCN(CC)C(=O)Cn1c(SCC(=O)Nc2ccc(F)cc2)nc2ccccc21,100% (inactive)
13,COc1ccc(NC(=O)Cn2c(=O)n(CCC(=O)NCC3CCCO3)c(=O)c3cc(OC)c(OC)cc32)cc1 (centres undefined),72% (inactive)
14,CN(C)S(=O)(=O)c1ccc(S(=O)(=O)N(Cc2ccccc2F)C2CC2)cc1,91% (inactive)
15,CCC(=O)N1CCc2cc(Br)cc(S(=O)(=O)CCC(=O)Nc3ccc(C)c(F)c3)c21,86% (inactive)
16,S=C(NC12CC3CC(CC(C3)C1)C2)N1CCOCC1,98% (inactive)
17,Cc1ccc(NC(=O)Cn2nnc3sc4c(c3c2=O)CCCC4)c(C)c1,86% (inactive)
18,COc1ccc(-c2c3c(=O)n(C)c(=O)n(C)c3c3n2-c2ccccc2NC3c2ccco2)cc1 (centres undefined),50% (inactive)
19,CC(=O)c1ccc(NC(=O)CCCSc2nc(-c3ccco3)cc(C(F)(F)F)n2)cc1,98% (inactive)
20,CCOC(=O)C1CCN(C(=O)c2ccccc2N(C)S(C)(=O)=O)CC1,107% (inactive)

row,Structure (SMILES),survival
1,CN(C)c1ccc(CNC(=O)CCCN2C(=O)CCn3nc(-c4cn(C)c5ccccc45)cc32)cc1,17% (active)
2,COc1cc(/C=C(\C#N)c2nc3ccccc3[nH]2)ccc1OCc1ccc(F)cc1,70% (inactive)
3,Cc1ccc(-c2nn(CC(=O)NC3CCCCC3)c3c2cnc2ccc(F)cc23)cc1C,0% (active)
4,O=C1CC(c2nc3ccccc3[nH]2)CN1c1cccc(Cl)c1 (centres undefined),81% (inactive)
5,Cc1nc2ccn(Cc3ccco3)c(=O)c2cc1C(=O)NCc1ccccc1,79% (inactive)
6,C=Cc1ccc(Cn2c(=O)cc(C)c3c(C)nn(-c4ccccc4)c32)cc1,17% (active)
7,Cc1cc(N2CCN(C)CC2)nc2ccc(NC(=O)Nc3ccc(F)cc3F)cc12,73% (inactive)
8,Cc1cccc(C(c2sc3nc(-c4ccco4)nn3c2O)N2CCN(c3ccccc3)CC2)c1 (centres undefined),76% (inactive)
9,Cc1cc(/C=C(\C#N)C(=O)Nc2ccccc2)c(C)n1-c1ccc(F)cc1,59% (inactive)
10,O=C(CSc1ccc2ccccc2n1)Nc1nsc(-c2ccc(Cl)cc2)n1,57% (inactive)
11,CC(=O)c1ccc(S(=O)(=O)N2CCn3cccc3C2c2ccccc2F)cc1 (centres undefined),82% (inactive)
12,CC(C)CCNC(=O)c1ccc(Cn2c(SCC(=O)NC(C)C)nc3ccccc3c2=O)cc1,144% (inactive)
13,O=C(CCCCn1c(=O)c2ccccc2n(Cc2ccc(F)cc2Cl)c1=O)NCCc1ccc(Cl)cc1,72% (inactive)
14,COc1ccc(CNC(=O)c2nc(SC(C)C)ncc2Cl)cc1,114% (inactive)
15,CCCCN1CC(c2nc3ccccc3n2CCCCOc2ccc(C)cc2C)CC1=O (centres undefined),13% (active)
16,O=C(Cn1nc2c(cc1=O)CCCC2)NCc1ccccc1,105% (inactive)
17,CCCN(C(=O)Cn1c(=O)oc2cc(Cl)ccc21)c1ccc(C(C)C)cc1,15% (active)
18,CC(=O)Nc1nc(-c2cccs2)nc2c1c(=O)oc1ccccc12,92% (inactive)
19,CCn1cc2nc(SCc3cc(C)ccc3C)n(CCc3ccccc3)c(=O)c2n1,67% (inactive)
20,CCOC(=O)Cn1c(=O)oc2cc(S(=O)(=O)NC(C)c3ccccc3)ccc21 (centres undefined),66% (inactive)

row,Structure (SMILES),survival
1,COc1cc(OC)c(NC(c2nnc(-c3ccccc3)o2)c2ccc(F)cc2Cl)cc1Cl (centres undefined),61% (inactive)
2,O=C(CNC(=O)c1ccc(F)cc1)OCc1cc(=O)n2nc(C3CC3)sc2n1,81% (inactive)
3,CCOc1ccc(CNCc2c(C(=O)O)c(C)n(Cc3ccc(F)cc3Cl)c2C)cc1,118% (inactive)
4,CCc1ccccc1NC(=O)c1nc(-c2ccncc2)no1,46% (inactive)
5,Cc1ccc(-n2nc(C)c3c(C(=O)NCCc4ccccc4)cc(C)nc32)cc1,70% (inactive)
6,CCC(C(=O)Nc1ccc(C(=O)OC)cc1)n1c(=O)c(-c2ccccc2NC(C)=O)nc2ccccc21 (centres undefined),94% (inactive)
7,Cc1nc2nc(SCC(=O)NCCc3ccc(Cl)cc3)nn2c(C)c1Cc1ccccc1Cl,99% (inactive)
8,CCOC(=O)CNC(=O)c1cc2c(=O)n3cccc(C)c3nc2s1,179% (inactive)
9,Cc1ccccc1/C=C(\C#N)c1nc(-c2ccc(Cl)cc2)cs1,14% (active)
10,O=C(NCc1ccc(Cl)cc1)c1cc2ccc3cccnc3c2[nH]1,58% (inactive)
11,CCc1ccc(C(c2ccccc2)c2c[nH]c3ccc(C)cc23)s1 (centres undefined),69% (inactive)
12,COc1cc2ccccc2cc1C(=O)Nc1cccc(-c2nc3cc(C)c(C)cc3o2)c1C,45% (active)
13,Cc1cc(C)cc(OCC(=O)NCC2(N3CCOCC3)CCCCC2)c1,91% (inactive)
14,COc1cccc(CNC(=O)c2cc3c(=O)n(Cc4cccnc4)ccc3nc2C)c1,144% (inactive)
15,Cc1cccc(C)c1NC(=O)CN1C(=O)c2ccccc2Sc2ncccc21,88% (inactive)
16,CCOc1ccc2ncc3c(-c4cccc(OC)c4)nn(-c4ccccc4)c3c2c1,100% (inactive)
17,Nc1c(C(=O)c2ccc(F)cc2)sc(Nc2ccccc2F)c1S(=O)(=O)c1ccc(Br)cc1,67% (inactive)
18,CCN(CC)c1ncnc(Cl)c1Cc1ccc(OC)cc1,105% (inactive)
19,Cc1cccc(NC(=O)c2sc3nc4n(c(=O)c3c2C)N=C(c2ccc(F)cc2)CS4)c1C,99% (inactive)

# Source: PubChem BioAssay AID463173 (ICCB-Longwood Screening Facility, Harvard Medical School, 2010)
